Laboratory results from ChEMBL document CHEMBL4513141, “CO-ADD screening of NIH (USA) - Clinical Collection” (2021).
Results with a measured potency or affinity are listed apart.

Legend:
Staphylococcus aureus = settings: Concentration 20 uM; ASSAY_TEST Inhibition of Bacterial Growth; detection method Absorption (OD600); MEDIA CAMHB; plate type 384well; NBS; CORNING #3640; time 18 hr
Escherichia coli = settings: Concentration 20 uM; ASSAY_TEST Inhibition of Bacterial Growth; detection method Absorption (OD600); MEDIA CAMHB; plate type 384well; NBS; CORNING #3640; time 18 hr

Row | SMILES | Inhibition (Staphylococcus aureus) [%] | Inhibition (Escherichia coli) [%]
1 | CC1(C)S[C@@H]2[C@H](/N=C/N3CCCCCC3)C(=O)N2[C@H]1C(=O)O [AMDINOCILLIN] | 10.96 | 1.83
2 | CC(=O)/N=c1/sc(S(N)(=O)=O)nn1C [METHAZOLAMIDE] | 5.78 | 3.59
3 | CC#C[C@]1(O)CC[C@H]2[C@@H]3CCC4=CC(=O)CCC4=C3[C@@H](c3ccc(N(C)C)cc3)C[C@@]21C [MIFEPRISTONE] | 11.2 | -7.81
4 | N#Cc1ccc(C(c2ccc(C#N)cc2)n2cncn2)cc1 [LETROZOLE] | 12.65 | -0.32
5 | COC(=O)C1=C(C)NC(C)=C(C(=O)O[C@@H]2CCCN(Cc3ccccc3)C2)[C@@H]1c1cccc([N+](=O)[O-])c1.Cl | 8.73 | -0.62
6 | Cl.Clc1ccccc1CN1CCc2sccc2C1 [TICLOPIDINE HYDROCHLORIDE] | 6.77 | 1.84
7 | CCOC(=O)C1=C(C)NC(C)=C(C(=O)OC)C1c1cccc([N+](=O)[O-])c1 (stereo not drawn) [NITRENDIPINE] | 11.21 | -2.58
8 | CC1(C)O[C@@H]2[C@@H](CO[C@@]3(COS(N)(=O)=O)OC(C)(C)O[C@@H]23)O1 [TOPIRAMATE] | 3.5 | 6.36
9 | Cl.O.OC[C@H]1O[C@@H](n2cnc3c(N[C@H]4CCC[C@@H]4O)ncnc32)[C@@H](O)C1O (stereo partly drawn) | 7.67 | 1.98
10 | O=C(O)CCc1nc(-c2ccccc2)c(-c2ccccc2)o1 [OXAPROZIN] | 10.43 | 2.77
11 | Cn1cnc([N+](=O)[O-])c1Sc1ncnc2[nH]cnc12 [AZATHIOPRINE] | 18.19 | 3.51
12 | CCCCC[C@H](O)/C=C/[C@H]1[C@H](O)CC(=O)[C@@H]1CCCCCCC(=O)O [ALPROSTADIL] | 3.1 | 6.55
13 | CC(C)(S)C(N)C(=O)O (stereo not drawn) [DL-PENICILLAMINE] | 15.93 | -3.28
14 | O=C(C1CCCCC1)N1CC(=O)N2CCc3ccccc3C2C1 (stereo not drawn) [PRAZIQUANTEL] | 20.65 | 3.85
15 | Cl.Cn1c(NCCN(CCO)CCCc2ccc([N+](=O)[O-])cc2)cc(=O)n(C)c1=O | -11.53 | 3.31
16 | NS(=O)(=O)c1cc(C(=O)O)c(NCc2ccco2)cc1Cl [FUROSEMIDE] | 14.48 | -0.33
17 | Nc1ccn([C@@H]2O[C@H](CO)[C@@H](O)[C@@H]2O)c(=O)n1 [CYTARABINE] | 17.83 | -2.15
18 | CC1(C)O[C@@H]2C[C@H]3[C@@H]4C[C@H](F)C5=CC(=O)C=C[C@]5(C)[C@H]4[C@@H](O)C[C@]3(C)[C@]2(C(=O)CO)O1 [FLUNISOLIDE] | 6.94 | 3.33
19 | Nc1ccn([C@@H]2CS[C@H](CO)O2)c(=O)n1 [LAMIVUDINE] | 9.88 | 8.04
20 | CN(C)CCC[C@@]1(c2ccc(F)cc2)OCc2cc(C#N)ccc21.O=C(O)C(=O)O [ESCITALOPRAM OXALATE] | 8.47 | 3.57

Row | SMILES | Inhibition (Staphylococcus aureus) [%] | Inhibition (Escherichia coli) [%]
21 | O.OC[C@H]1O[C@@H](n2cnc3c(NC4CCCC4)nc(Cl)nc32)[C@@H](O)C1O (stereo partly drawn) | 16.71 | -5.97
22 | CCCSc1ccc2[nH]c(NC(=O)OC)nc2c1 [ALBENDAZOLE] | 3.05 | 1.87
23 | C=C1/C(=C\C=C2/CCC[C@]3(C)[C@@H]([C@H](C)CCCC(C)(C)O)CC[C@@H]23)C[C@@H](O)C[C@@H]1O [CALCITRIOL] | 3.12 | 7.51
24 | Cl.OC(CCN1CCCC1)(c1ccccc1)C1CCCCC1 (stereo not drawn) [PROCYCLIDINE HYDROCHLORIDE] | 17.75 | -5.9
25 | Cc1occc(=O)c1O [MALTOL] | 14.12 | 4.13
26 | C=C(CC)C(=O)c1ccc(OCC(=O)O)c(Cl)c1Cl [ETHACRYNIC ACID] | 39.53 | 0.95
27 | Nc1ccc(S(=O)(=O)c2ccc(N)cc2)cc1 [DAPSONE] | -0.58 | 0.96
28 | CCC(=O)O[C@]1(C(=O)SCF)[C@H](C)C[C@H]2[C@@H]3C[C@H](F)C4=CC(=O)C=C[C@]4(C)[C@@]3(F)[C@@H](O)C[C@@]21C [FLUTICASONE PROPIONATE] | -21.58 | 6.95
29 | O=C(O)CCNC(=O)c1ccc(N=Nc2ccc(O)c(C(=O)O)c2)cc1 | 1.56 | -1.37
30 | Nc1nnc(-c2cccc(Cl)c2Cl)c(N)n1 [LAMOTRIGINE] | 8.71 | 4.49
31 | Cl.O=C(c1ccc(OCCN2CCCCC2)cc1)c1c(-c2ccc(O)cc2)sc2cc(O)ccc12 [RALOXIFENE HYDROCHLORIDE] | 16.87 | -1.03
32 | Cc1cccc(Nc2ccccc2C(=O)O)c1C [MEFENAMIC ACID] | 15.6 | 6.03
33 | COCCCC/C(=N\OCCN)c1ccc(C(F)(F)F)cc1.O=C(O)/C=C\C(=O)O [FLUVOXAMINE MALEATE] | 7.49 | 3.58
34 | O=C(O)c1cc(-c2ccc(F)cc2F)ccc1O [DIFLUNISAL] | -11.25 | 6.27
35 | Cc1ncc([N+](=O)[O-])n1CCO [METRONIDAZOLE] | 17.23 | 2.82
36 | CC(COc1ccccc1)NC(C)C(O)c1ccc(O)cc1.Cl (stereo not drawn) [ISOXSUPRINE HYDROCHLORIDE] | 10.12 | -2.1
37 | CC[C@@H]1C(=O)OC[C@@H]1Cc1cncn1C.Cl [PILOCARPINE HYDROCHLORIDE] | 15.92 | 5.77
38 | CC[C@H]1OC(=O)[C@H](C)C(=O)[C@H](C)[C@@H](O[C@@H]2O[C@H](C)C[C@H](N(C)C)[C@H]2O)[C@](C)(OC)C[C@@H](C)C(=O)[C@H](C)[C@@H]2N(CCCCn3cnc(-c4cccnc4)c3)C(=O)O[C@@]21C | 4.38 | 4.81
39 | Cc1ncc([N+](=O)[O-])n1CC(O)CCl (stereo not drawn) [ORNIDAZOLE] | 10.83 | 5.05
40 | CC(=O)Nc1ccc(CC(=O)O)cc1 [ACTARIT] | -0.71 | 3.54

Row | SMILES | Inhibition (Staphylococcus aureus) [%] | Inhibition (Escherichia coli) [%]
41 | NS(=O)(=O)c1cc2c(cc1C(F)(F)F)NCNS2(=O)=O [HYDROFLUMETHIAZIDE] | 14.86 | 7.25
42 | Cl.Nc1nc2ccc(OC(F)(F)F)cc2s1 | 13.98 | 2.43
43 | CC(C)Cc1ccc(C(C)C(=O)O)cc1 (stereo not drawn) [IBUPROFEN] | -8.87 | 0.37
44 | CN1CCC(=C2c3ccccc3C=Cc3ccccc32)CC1.Cl [CYPROHEPTADINE HYDROCHLORIDE] | 5.98 | 6.77
45 | CC(C)c1nc(CN(C)C(=O)N[C@H](C(=O)N[C@@H](Cc2ccccc2)C[C@H](O)[C@H](Cc2ccccc2)NC(=O)OCc2cncs2)C(C)C)cs1 [RITONAVIR] | 13.2 | -0.63
46 | Cl.O=C1[C@H]2CCCC[C@H]2C(=O)N1CCCCN1CCN(c2nsc3ccccc23)CC1 | 14.1 | 0.37
47 | O=C1C(c2c(O)[nH]c3ccccc23)=Nc2ccccc21 | 2.27 | -3.28
48 | CCCCC(=O)OC1(C(=O)CO)CCC2C3CCC4=CC(=O)CCC4(C)C3C(O)CC21C (stereo not drawn) | 4.02 | 3.22
49 | CCC(=C(c1ccccc1)c1ccc(OCCN(C)C)cc1)c1ccccc1 | 2.87 | 6.04
50 | CCN(CC)CCOC(=O)c1ccc(N)cc1.Cl [PROCAINE HYDROCHLORIDE] | 7.14 | 4.36
51 | N=c1cc(N2CCCCC2)nc(N)n1O | 14.68 | -3.43
52 | COc1ccccc1N1CCN(CCCNc2cc(=O)n(C)c(=O)n2C)CC1.Cl [URAPIDIL HYDROCHLORIDE] | 12.2 | 0.81
53 | CC(=O)[C@H]1CC[C@H]2[C@@H]3C[C@H](C)C4=CC(=O)CC[C@]4(C)[C@H]3[C@@H](O)C[C@]12C [MEDRYSONE] | 2.89 | 2.65
54 | CC(=O)NCCCCCCNC(C)=O [HEXAMETHYLENEBISACETAMIDE] | -6.23 | 3.8
55 | Nc1ccn([C@H]2CC[C@@H](CO)O2)c(=O)n1 [ZALCITABINE] | 4.24 | -9.44
56 | COc1ccc2cc(CCC(C)=O)ccc2c1 [NABUMETONE] | 14 | 3.66
57 | CC(C(=O)O)c1cccc(C(=O)c2ccccc2)c1 (stereo not drawn) [KETOPROFEN] | 6.88 | -2.29
58 | CCOC(=O)C1=C(C)NC(C)=C(C(=O)OC)C1c1cccc(Cl)c1Cl (stereo not drawn) [FELODIPINE] | 13.21 | 4.41
59 | Cc1cccc(CCN2CCC(C(=O)c3ccc(NS(C)(=O)=O)cc3)CC2)n1.Cl.Cl | 15.03 | -5.54
